RAM network inh: inhibitors of the yeast RAM network, primary screen, dse1pr::URA3 reporter, 5-FOA selection | S. cerevisiae dse1pr::URA3 reporter, 5-FOA growth OD615, 2 d; analog-sensitive cbk1-as2 kinase mutant strain | inhibition, % at 50 µM | 1.8% of 190,000 active | AID 868, 2007;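 active = inhibition above a set limit, 3 SD over mean compound inhibition, cut at about 8.4% in these data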;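 note: inhibition rescues growth on 5-FOA so higher OD means more RAM inhibition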
S1P3 antagonist: S1P3 receptor antagonists, primary screen, cell-based. Sphingosine 1-phosphate receptor 3 (Homo sapiens), Q99500. CHO S1P3 NFAT-BLA reporter, FRET fluorescence, antagonist mode. inhibition, % at 4.98 µM. 0.27% of 170,000 active. AID 485, 2006;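 active = inhibition above the plate cutoff, the mean inhibition of test wells on that plate plus 3 SD, cut at about 28% in these data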;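 note: cells challenged with S1P at its EC80 of 0.8 µM; blue over green emission ratio from cleaved BLA substrate after 4 h stimulation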
Target sequence (Q99500 whole entry, looked up): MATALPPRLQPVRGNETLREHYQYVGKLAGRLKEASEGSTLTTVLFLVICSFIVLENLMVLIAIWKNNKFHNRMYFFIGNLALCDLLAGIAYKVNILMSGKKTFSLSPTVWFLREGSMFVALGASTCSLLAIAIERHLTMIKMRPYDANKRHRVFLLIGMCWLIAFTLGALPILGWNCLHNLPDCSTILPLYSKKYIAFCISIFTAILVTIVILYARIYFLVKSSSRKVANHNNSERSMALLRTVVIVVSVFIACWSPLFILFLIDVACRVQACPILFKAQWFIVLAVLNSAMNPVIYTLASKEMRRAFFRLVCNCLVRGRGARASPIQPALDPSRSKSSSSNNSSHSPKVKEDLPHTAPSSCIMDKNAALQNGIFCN
S1P4 ag: S1P4 receptor agonists, primary screen, cell-based | Sphingosine 1-phosphate receptor 4 (Homo sapiens), O95977 | S1P4-expressing cell line, agonist reporter assay | activation, % at 4.98 µM | 0.35% of 220,000 active; in the data active = activation above about 11%
ROMK mod: ROMK potassium channel modulators, primary screen, cell-based, thallium flux, MLSMR library. Tet-inducible ROMK, thallium flux fluorescence; actives lie on both sides. B-score at 10 µM. 2% of 130,000 active;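 active = signal ratio slope over the read window, or its plate-corrected B-score, at least 3 SD from the plate mean, either direction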;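 note: B-score of the F/F0 ratio slope over 7 to 12 s after thallium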
Target sequence (P48048 whole entry, looked up): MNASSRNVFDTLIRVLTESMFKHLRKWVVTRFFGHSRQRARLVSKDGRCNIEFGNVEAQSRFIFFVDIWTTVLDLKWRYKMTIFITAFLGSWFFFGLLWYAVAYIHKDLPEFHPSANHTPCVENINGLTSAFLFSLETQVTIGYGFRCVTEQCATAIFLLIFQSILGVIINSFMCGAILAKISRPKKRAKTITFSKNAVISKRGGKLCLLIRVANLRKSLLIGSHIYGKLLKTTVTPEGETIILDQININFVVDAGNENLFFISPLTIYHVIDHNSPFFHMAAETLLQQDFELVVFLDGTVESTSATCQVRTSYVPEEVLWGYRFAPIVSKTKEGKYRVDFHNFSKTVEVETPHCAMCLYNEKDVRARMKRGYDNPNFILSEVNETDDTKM
S1P4 antag: S1P4 receptor antagonists, primary screen, cell-based | S1P4-expressing cells, antagonist mode, reporter read-out | AID 1510, 2009 | Sphingosine 1-phosphate receptor 4 (Homo sapiens), O95977 | inhibition, % at 4.98 µM | 0.26% of 220,000 active; in the data active = inhibition above about 29%
KCC2 mod: KCC2 cotransporter modulators, thallium flux, primary screen, cell-based, HEK293 KCC2, FluoZin-2 fluorescence, MLSMR; 2.2% of 190,000 active; AID 1456, 2008; Solute carrier family 12 member 5 (Homo sapiens), Q9H2X9; B-score of Tl+ flux slope (higher = more flux/activation; lower = inhibition) at 10 µM; KCC2 cells, thallium flux FluoZin-2 fluorescence;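 active = thallium flux slope and its plate-corrected score both differing from the plate sample mean at a set confidence after two filtering rounds, in either direction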;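 note: slope of fluorescence scaled to starting intensity during 10 to 20 s after thallium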
KCC2 sec1: KCC2 modulators in sodium-free buffer, confirmation, cell-based, HEK293 KCC2, thallium flux, secondary assay; shares compounds with KCC2 mod; FluoZin2 fluorescence; active compounds read high; normalised thallium flux (F/F0 slope) at 10 µM; 15% of 3,700 active;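 active = thallium flux slope above the same plate's solvent-only control mean plus 3 SD; inconclusive = the two replicate wells disagree; inactive = no significant difference from solvent-only control wells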
KCC2 bumet counter: thallium flux persisting under bumetanide in KCC2 cells, confirmation, counter-screen for KCC2 modulator project, cell-based, HEK293 KCC2, FluoZin2, secondary assay 3; shares compounds with KCC2 mod; HEK293-KCC2 + bumetanide/ouabain; active compounds read high; normalized thallium flux at 10 µM; 49% of 3,700 active; AID 1714, 2009;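 active = thallium entry rate above the same plate's blocked-transporter control wells by more than 3 SD; inconclusive = the two repeat wells disagree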;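 note: raw slope of fluorescence over initial fluorescence between 10 and 20 s after thallium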
KCC2 secondary2: KCC2 modulators without ouabain present, confirmation, cell-based, HEK293 KCC2, thallium flux, FluoZin2, secondary assay 2; thallium flux FluoZin2 fluorescence; actives lie on both sides; F/F0 rise rate, 10–20 s post-thallium; 23% of 3,700 active; shares compounds with KCC2 mod; normalized thallium flux at 10 µM;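 active = thallium flux slope more than 3 SD above or below the plate's solvent-only control mean, mostly below; inconclusive = the two repeat wells disagreed; inactive = no significant shift from solvent-only controls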
HEK293 Tl flux: thallium flux modulation in parental HEK cells, confirmation, counter-screen for KCC2 modulator project, cell-based, counterscreen 1; 46% of 3,700 active; AID 1716, 2009; shares compounds with KCC2 mod; thallium flux rate (normalised fluorescence) at 10 µM; HEK293 parental cells, thallium flux FluoZin2, ouabain; baseline-ratio fluorescence slope, 10–20 s after thallium;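 active = thallium flux rate significantly above the same plate's solvent-only control wells, beyond their mean plus 3 SD; inconclusive = the two replicate wells gave conflicting results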
KCC2 ouabain: KCC2 inhibitors and activators, ouabain retest, confirmation, HEK-KCC2 cells. shares compounds with KCC2 mod. HEK293-KCC2, thallium flux FluoZin2 fluorescence; bidirectional: low = inhibitor, high = activator. raw Tl+ flux slope (below DMSO = inhibition, above = activation) at 10 µM. 48% of 3,700 active. AID 1717, 2009;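 active = thallium flux slope beyond 3 SD from same-plate DMSO control mean in most replicates, usually higher, sometimes lower; inconclusive = repeat tests gave conflicting results; inactive = no significant difference from controls in most replicates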;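 note: slope of initial-normalized fluorescence between seconds 10 and 20 after thallium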
HEK293 Tl flux2: native HEK Tl+ uptake effects, second counter-screen – HEK cells, counterscreen 2, counter-screen for KCC2 modulator project, confirmation; shares compounds with KCC2 mod; HEK293 parental, thallium flux FluoZin-2 fluorescence slope; thallium flux slope at 10 µM; 33% of 3,700 active;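 active = thallium flux slope above the same plate's solvent-control mean plus 3 SD in both duplicate wells; inconclusive = duplicate wells that disagreed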;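 note: run without ouabain in cells lacking the KCC2 cotransporter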
Large screens that a line does not name were inactive (follow-up assays come after a bar, where shown). Only some compounds are listed: those with a hit (about 5.1% of all), similar ones and a draw of the others.

COc1ccc(-c2c(C)nn(-c3ccccc3)c2N)cc1OC	none (no result: S1P3 antagonist, KCC2 mod)
COc1ccc(CCN=C(N)NS(=O)(=O)c2ccc3ccccc3c2)cc1	none
CCCN1C=CC(=CC=C(C#N)C#N)C=C1	KCC2 mod -7.81 (no result: RAM network inh, ROMK mod) | KCC2 sec1 0.00215 | KCC2 bumet counter -0.00144 | KCC2 secondary2 0.0233 | HEK293 Tl flux inconclusive | KCC2 ouabain 0.00659 | HEK293 Tl flux2 inconclusive
CC1(C)Cc2c(sc3nc4n(-c5ccccc5)cnn4c(=O)c23)CO1	none (no result: RAM network inh, ROMK mod)
O=C(Nc1cccnc1Cl)c1ccc(=O)oc1	none (no result: RAM network inh, ROMK mod, KCC2 mod)
C#CC(=O)N(c1ccc(OC)c(OC)c1)C(C(=O)NC1CCCC1)c1cccs1 (stereo unspecified)	none (no result: S1P3 antagonist, ROMK mod, KCC2 mod)
CCC1CCC2(CC1)NC(CO)(CO)CO2 (stereo unspecified)	KCC2 mod 5 | KCC2 sec1 inactive | KCC2 bumet counter inactive | KCC2 secondary2 inactive | HEK293 Tl flux inactive | KCC2 ouabain inactive | HEK293 Tl flux2 0.011
CNc1oc(-c2ccccc2)nc1C#N	none
Cc1nn(-c2ccc(F)cc2)c(Cl)c1/C=C(\CC(=O)O)c1nc2ccccc2s1	KCC2 mod -6.83 (no result: S1P3 antagonist, ROMK mod) | KCC2 sec1 inactive | KCC2 bumet counter inactive | KCC2 secondary2 inconclusive | HEK293 Tl flux inactive | KCC2 ouabain 0.0133 | HEK293 Tl flux2 inactive
CC(C)N=C(NS(=O)(=O)c1ccccc1)C(Cl)(Cl)Cl	none (no result: ROMK mod)
Cn1c(=O)c2c(nc(SCC(=O)NCc3ccco3)n2C)n(C)c1=O	KCC2 mod 5.1 | KCC2 sec1 inactive | KCC2 bumet counter inactive | KCC2 secondary2 inactive | HEK293 Tl flux inactive | KCC2 ouabain inactive | HEK293 Tl flux2 inactive
CCc1[nH]c(=S)c(C#N)c2c1CCCC2	KCC2 mod 16 | KCC2 sec1 inactive | KCC2 bumet counter 0.014 | KCC2 secondary2 inactive | HEK293 Tl flux 0.017 | KCC2 ouabain inconclusive | HEK293 Tl flux2 0.014
COc1cccc(/C=C2\SC(=S)NC2=O)c1OS(=O)(=O)c1ccc(NC(C)=O)cc1	KCC2 mod -5.85 | KCC2 sec1 inconclusive | KCC2 bumet counter inactive | KCC2 secondary2 inconclusive | HEK293 Tl flux 0.00553 | KCC2 ouabain 0.0142 | HEK293 Tl flux2 inactive
C=CCn1c(SCC(=O)Nc2cccc3ccccc23)nnc1-c1cnccn1	KCC2 mod -3 (no result: S1P3 antagonist, ROMK mod) | KCC2 sec1 inactive | KCC2 bumet counter inconclusive | KCC2 secondary2 inactive | HEK293 Tl flux inactive | KCC2 ouabain inactive | HEK293 Tl flux2 inactive
O=C(NNc1nc(-c2ccccc2)cs1)c1ccc(F)cc1	none
O=C(Nc1cc(=O)[nH]c2nc(-c3ccccc3)nn12)c1ccccc1Cl	KCC2 mod -3.2 (no result: RAM network inh) | KCC2 sec1 inactive | KCC2 bumet counter inactive | KCC2 secondary2 inactive | HEK293 Tl flux inactive | KCC2 ouabain inconclusive | HEK293 Tl flux2 inconclusive
CC(C)N(C(=O)CSc1nc2c([nH]1)c(=O)n(C)c(=O)n2C)c1ccccc1	KCC2 mod -3.7 (no result: ROMK mod) | KCC2 sec1 inactive | KCC2 bumet counter inactive | KCC2 secondary2 inactive | HEK293 Tl flux inactive | KCC2 ouabain inactive | HEK293 Tl flux2 inactive
CC1CCCN(C(=O)c2cccc(S(=O)(=O)Nc3cc(C(F)(F)F)ccc3Cl)c2)C1 (stereo unspecified)	KCC2 mod -3.7 (no result: ROMK mod) | KCC2 sec1 inactive | KCC2 bumet counter inactive | KCC2 secondary2 inactive | HEK293 Tl flux inactive | KCC2 ouabain 0.015 | HEK293 Tl flux2 inactive
COCCn1c(SCC(=O)Nc2nnc(C)s2)nnc1-c1ccncc1	none
CCN(C(=O)CSc1nnnn1-c1ccccc1)C1CCS(=O)(=O)C1 (stereo unspecified)	none
CCOC(=O)c1cc(C#N)c(NCc2ccccc2)nc1C	none
CCOc1cccc(-c2cc(-c3n[nH]c(=S)n3CC)c3ccccc3n2)c1	none (no result: S1P3 antagonist, KCC2 mod) | KCC2 sec1 inactive | KCC2 bumet counter 0.072 | KCC2 secondary2 inactive | HEK293 Tl flux 0.015 | KCC2 ouabain inconclusive | HEK293 Tl flux2 inconclusive
COc1ccc2c(c1)O[C@@H](c1cccc(C(F)(F)F)c1)[C@H](O)C2=O	KCC2 mod 8.78 | KCC2 sec1 inactive | KCC2 bumet counter 0.00931 | KCC2 secondary2 inactive | HEK293 Tl flux 0.0112 | KCC2 ouabain inconclusive | HEK293 Tl flux2 inconclusive
CCCCOc1ccc(-c2c(C#N)c(N)nc(SCC(N)=O)c2C#N)cc1	KCC2 mod -6.4 | KCC2 sec1 inactive | KCC2 bumet counter inactive | KCC2 secondary2 inactive | HEK293 Tl flux inactive | KCC2 ouabain 0.017 | HEK293 Tl flux2 inconclusive
CCCC(=O)NC(=S)Nc1ccc(S(=O)(=O)Nc2ccc(OCC)cc2)cc1	none (no result: ROMK mod)
COc1ccc(-c2nn(-c3ccccc3)cc2/C=C/C(=O)N2CCN(c3ccccn3)CC2)cc1	none
O=C(Nc1cc(N2CCOCC2)ncn1)NC1(C(F)(F)F)Oc2ccccc2O1	none (no result: S1P3 antagonist, ROMK mod)
O=C1CC(C(=O)N(c2ccccc2)C(C(=O)NC2CCCC2)c2ccncc2)CS1 (stereo unspecified)	none
O=C1c2ccccc2-c2cccc(NS(=O)(=O)c3ccc(C(F)(F)F)cc3)c21	none (no result: S1P3 antagonist, ROMK mod, KCC2 mod) | KCC2 sec1 inconclusive | KCC2 bumet counter 0.0761 | KCC2 secondary2 inconclusive | HEK293 Tl flux 0.0232 | KCC2 ouabain 0.0394 | HEK293 Tl flux2 0.0158
